The values that follow come from PubChem BioAssay AID2417 (National Center for Advancing Translational Sciences (NCATS), 2010).

The campaign covered roughly 140,000 compounds. About 4,300 (3.1%) were called active. Roughly 21% stayed inconclusive and do not appear here. This is one part of a sample in which actives are shown more often than they occur. A number with no mark means an inactive call.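 How the source made its calls: active means readout at or below -70, meaning at least 70% loss of cells showing the perinucleolar compartment, a nuclear body marking cancer cells; inconclusive means readout between -30 and a set limit; inactive means the rest.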

The nature of this test: High Content Assay for Compounds that inhibit the Assembly of the Perinucleolar Compartment.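 Further: plate controls were DMSO wells for no effect and camptothecin positive control wells for full effect.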 The conditions noted are these: PC3M PTB-GFP, PNC prevalence imaging, 16 h; at 10 µM; hits give low values. An outline of the steps:
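PC3M cells stably expressing PTB-GFP, 750–1000 cells/well, treated 16 h at 37 °C with compound (23 nl of library stock), in duplicate. After paraformaldehyde fixation and Hoechst stain, imaged at 20x; PNC prevalence scored by image analysis.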
Regarding `COC(=O)c1c(NC(=O)c2cccs2)sc2c1CCCC2`, the activity change (PNC), negative = inhibition was -6.02%.

With `N#C/C(=C\c1ccccc1C(F)(F)F)C(=O)Nc1ccccc1F`, the activity change (PNC), negative = inhibition was -16.5%.

On to `Cc1ccc(S(=O)(=O)N(C)C)cc1NC(=O)/C=C/c1cccs1`, for which the activity change (PNC), negative = inhibition is -119% (active).

With `Cc1nn(-c2ccccc2)c(C)c1/C=C/C(=O)OC(C)C(N)=O` (centres undefined), the activity change (PNC), negative = inhibition was 7.76%.

With `CCOC(=O)C1C(=O)NCC1c1ccccc1` (centres undefined), the activity change (PNC), negative = inhibition was -16.9%.

Regarding `O=[N+]([O-])c1cc(S(=O)(=O)N2CCCC2)ccc1NN=C1CCCC1`, the activity change (PNC), negative = inhibition is 27.5%.

Turning to `O=c1[nH]cnc2c1c(-c1ccccc1)cn2-c1ccc(F)cc1`, the activity change (PNC), negative = inhibition is -108% (active).

In the case of `CCCCN1C(=O)c2ccc(C(=O)Nc3ccc(S(=O)(=O)N(C)C)cc3)cc2C1=O`, the activity change (PNC), negative = inhibition is -17.6%.

For `Cc1cc2c(c(=O)n1Cc1ccco1)C(c1ccccc1)C(C#N)=C(N)O2` (centres undefined), the activity change (PNC), negative = inhibition is -6.34%.

Turning to `Cc1ccc(N(Cc2cc3ccccc3[nH]c2=O)C(=O)c2cccs2)cc1`, the activity change (PNC), negative = inhibition was 4.02%.

`O=C(Cn1cc(C(F)(F)F)ccc1=O)N/N=C/c1ccc(Cl)cc1Cl`: the activity change (PNC), negative = inhibition is 32%.

Turning to `CC(=O)c1ccc(OCCN2CCOCC2)cc1`, the activity change (PNC), negative = inhibition was 20.1%.

`COc1ccc(/C=C/C(=O)Nc2ccc3c(c2)OCCO3)cc1OC`: the activity change (PNC), negative = inhibition is -11.1%.

Take `COCCNC(=O)COc1ccc(C)c(C)c1`: the activity change (PNC), negative = inhibition is -16.6%.

Turning to `COc1ccc(Nc2cc(C)nc(-n3nc(C)cc3C)n2)cc1`, the activity change (PNC), negative = inhibition was -93.3% (active).

Turning to `Cc1cc(C)cc(NC(=S)NCc2ccc(F)cc2)c1`, the activity change (PNC), negative = inhibition is 35.9%.

`CCOC(=O)C1CCc2nc3ccccc3c(=O)n21` (centres undefined): the activity change (PNC), negative = inhibition was -123% (active).

Consider `COC(=O)c1c(C)[nH]c(C(=O)/C=C/c2ccc(Cl)cc2)c1C`, for which the activity change (PNC), negative = inhibition is 0.424%.

For the molecule `NC(=O)COc1ccc2c3c(c(=O)oc2c1)CCCCC3`, the activity change (PNC), negative = inhibition was -10.3%.

`C=CCNC(=O)/C=C/c1ccc(C(C)C)cc1`: the activity change (PNC), negative = inhibition is 29.5%.

In the case of `CC(C)n1c(C(O)c2ccccc2)nc2ccccc21` (centres undefined), the activity change (PNC), negative = inhibition was 24.7%.

Consider `CCOC(=O)Nc1sc(C(=O)N(C)C)c(C)c1C(=O)OCC`, for which the activity change (PNC), negative = inhibition is 10.4%.

In the case of `COCC(=O)Nc1nnc(COc2ccccc2)s1`, the activity change (PNC), negative = inhibition is 5.3%.

As for `CCCOc1ccccc1C1CC(=O)Nc2cc3c(cc21)OCO3` (centres undefined), the activity change (PNC), negative = inhibition is -92% (active).

Take `CCCSc1nc2[nH]ncc2c(=O)[nH]1`: the activity change (PNC), negative = inhibition was 26.1%.

As for `CCOC(=O)CSC1=C(C#N)C(c2ccco2)C(C(=O)OCc2ccccc2)=C(C)N1` (centres undefined), the activity change (PNC), negative = inhibition is -21.7%.

Turning to `CCCCCOc1ccc(CSC2=NCCN2)cc1[N+](=O)[O-]`, the activity change (PNC), negative = inhibition was -84.7% (active).

Turning to `O=C1C2C3C=CC(C4CC34)C2C(=O)N1c1nccs1` (centres undefined), the activity change (PNC), negative = inhibition is 23.7%.

For `COc1cccc(N2CCN(C3CC(=O)N(c4ccc(Cl)cc4)C3=O)CC2)c1` (centres undefined), the activity change (PNC), negative = inhibition was -3.5%.

Take `CCn1cc(CNC(=O)c2cc([N+](=O)[O-])c(C)c([N+](=O)[O-])c2)cn1`: the activity change (PNC), negative = inhibition was 4.07%.

As to `CC(=O)Nc1ccc(NC(=O)C(C)OC(=O)c2ccccc2C(=O)c2ccc(Cl)c([N+](=O)[O-])c2)cc1` (centres undefined), the activity change (PNC), negative = inhibition is 14.8%.

Take `Cc1ccc(Oc2cc(NC(=O)CCCn3nc(C)c([N+](=O)[O-])c3C)cc([N+](=O)[O-])c2)cc1`: the activity change (PNC), negative = inhibition was 5%.

For `CCCn1c(C)cc(C(=O)COC(=O)c2c(C)nn(-c3ccccc3)c2C)c1C`, the activity change (PNC), negative = inhibition was -22.8%.

For `CCCCOC(=O)Cn1c(=N)n(CCN(CC)CC)c2ccccc21`, the activity change (PNC), negative = inhibition is 33.2%.

Consider `O=C(CN1CCN(C(=O)c2cccc(F)c2)CC1)Nc1ccccc1F`, for which the activity change (PNC), negative = inhibition was 6.16%.

In the case of `Cc1nc(SCC(=O)Nc2cc(C)on2)c2c3c(sc2n1)CCCC3`, the activity change (PNC), negative = inhibition was -9.46%.

`Cc1cc(C)cc(NC(=O)N2CCC(NC(=O)c3ccc(F)cc3)CC2)c1`: the activity change (PNC), negative = inhibition is -20.1%.

For the molecule `COc1ccc2[nH]c(=O)c(CN(Cc3nnnn3CCc3ccccc3)CC3CCCO3)cc2c1` (centres undefined), the activity change (PNC), negative = inhibition is -7.29%.

As for `CCN1CCN(C(=O)C2(NC(=O)Nc3cccc(F)c3)CCCCC2)CC1`, the activity change (PNC), negative = inhibition is -83.6% (active).

On to `O=C(C(Cl)Cl)N1CCN(c2ccccn2)CC1`, for which the activity change (PNC), negative = inhibition was 42.3%.

Take `CN(c1ccc(C(=O)NCCC2=CCCCC2)cc1)S(C)(=O)=O`: the activity change (PNC), negative = inhibition is 32.9%.

Turning to `COc1ccc(C(=O)N2CC3(C)CC2CC(C)(C)C3)cc1OC` (centres undefined), the activity change (PNC), negative = inhibition was -104% (active).

For `Cc1ccc(-c2csc(SCC(=O)Nc3cc(C)on3)n2)cc1`, the activity change (PNC), negative = inhibition is 32.6%.

Consider `CC(C)(C)c1ccc(/C=C/C(=O)Nc2ncccn2)cc1`, for which the activity change (PNC), negative = inhibition was 15.2%.

In the case of `CCOc1nc(-c2ccc(OC)cc2)ccc1-c1noc(-c2cc(OC)c(OC)c(OC)c2)n1`, the activity change (PNC), negative = inhibition was -17.5%.

In the case of `CCOC(=O)c1[nH]c2ccc(OC)cc2c1NC(=O)N1CCOCC1`, the activity change (PNC), negative = inhibition is -102% (active).

For `CSc1ccc(S(=O)(=O)NC2CCCCC2)cc1`, the activity change (PNC), negative = inhibition was -23.3%.

With `CCOC(=O)c1nc(Nc2ccc(C(=O)OC)cc2)c2ccccc2n1`, the activity change (PNC), negative = inhibition was -9.55%.

For the molecule `CC(Sc1nnc2c(n1)C1CCC2(C)C1(C)C)C(=O)Nc1ccccc1` (centres undefined), the activity change (PNC), negative = inhibition is 11.5%.
